Results from PMC5540273 (PLoS ONE, 2017).

Legend:
Conditions in all cases: concentration: 1 μM, replicates: in singlicate; n = 1
[1] = test system: PFTAIRE2
[2] = test system: T1, PFTK1
T1 construct: gene CDK14

[3] = test system: PHKG1
[4] = test system: PHKG2
[5] = test system: PIK3C2B
[6] = test system: PIK3C2G
[7] = test system: PIK3CA
[8] = test system: PIK3CB
[9] = test system: PIK3CD
[10] = test system: PIK3CG
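Note: KINOMEscan kinase panel screen.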

Compound | %Inh [1] [%] | %Inh [2] [%] | %Inh [3] [%] | %Inh [4] [%] | %Inh [5] [%] | %Inh [6] [%] | %Inh [7] [%] | %Inh [8] [%] | %Inh [9] [%] | %Inh [10] [%]
CC(C)c1ccc(O)cc1Nc1ccnc2ccc(C(F)(F)F)cc12 [GW482059] | 1 | 0 | 0 | 0 | 0 | 15 | 0 | 0 | 25 | 0
FC(F)(F)c1ccccc1-c1cc(-c2c[nH]nc2-c2ccccn2)ccn1 [GW679396] | 10 | 14 | 3 | 4 | 0 | 0 | 0 | 18 | 0 | 3
Cn1cncc1-c1cc2c(Nc3ccc(OCc4ccccc4)cc3)ncnc2cn1 [GW281179] | 9 | 20 | 4 | 0 | 24 | 0 | 0 | 0 | 0 | 0
O=C1NC(=O)C(c2ccc(Cl)cc2)=C1Nc1cccc(Cl)c1 [SB-317651] | 0 | 1 | 0 | 0 | 13 | 0 | 9 | 96.7 | 0 | 38
COc1ccc(-c2coc3ccc(-c4nnc(C)o4)cc23)cc1 | 0 | 9 | 0 | 20 | 0 | 21 | 0 | 0 | 0 | 12
